RORgamma inh = qHTS for inhibitors of ROR gamma transcriptional activity; Nuclear receptor ROR-gamma (Mus musculus), P51450; Drosophila S2 Gal4-RORgamma UAS-luciferase reporter, 20 h; Potency, µM (top dose mostly 53.6 µM), for the others: at the highest dose activity change, negative = inhibition, hits mostly inhibitors; 310,000 tested, 5.4% active; AID 2551, 2010; also: nearly all actives have a fitted effect of over 60% in size
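Stably transfected Drosophila Schneider cells are the test system, with ROR gamma fused to Gal4 and luciferase under UAS control; luminescence is read after 20 hr of 700 uM copper sulfate induction at ambient temperature.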
ALDH1A1 block = qHTS Assay for Inhibitors of Aldehyde Dehydrogenase 1 (ALDH1A1) | Potency, µM (doses to about 75.3 µM), for inactives: at the highest dose activity, negative = inhibition, usual class: inhibitors | 220,000 tested, 7.3% active | AID 1030, 2008 | Purified ALDH1A1, NADH fluorescence, propionaldehyde substrate; active = well fitted inhibition curve with a large enough effect, not every such curve was filed as active; inconclusive = small, poorly fitted or top-dose-only effect, or another doubt; inactive = no such curve, though single readings can be large or run the other way;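 also: plate controls were no enzyme wells and a reference inhibitor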
VP16 counter = VP16 counterscreen qHTS for inhibitors of ROR gamma transcriptional activity; 310,000 tested, 3.5% active; Drosophila S2 Gal4-VP16 UAS-luciferase, luminescence, 20 h; AID 2546, 2010; Potency, µM (series often up to 53.6 µM), without a hit: at the highest dose activity, negative = inhibition, actives largely listed as inhibitors;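 also: Gal4-VP16 expression switched on by copper sulfate through the metallothionein promoter; nearly all actives have a fitted effect of over 50% in size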
PLK1 PBD inh = qHTS for Inhibitors of PLK1-PDB (polo-like kinase 1 - polo-box domain): Primary Screen. 360,000 tested, 2.8% active. Serine/threonine-protein kinase PLK1 (Homo sapiens), P53350. Plk1 PBD binding of FITC phosphopeptide, fluorescence polarization. Potency, µM, without a hit: max response, negative = inhibition, hits mostly inhibitors; also: series mostly up to about 57 µM; nearly all actives have a fitted effect of over 65% in size
Target sequence (P53350 whole entry, looked up, the tested form may be a part): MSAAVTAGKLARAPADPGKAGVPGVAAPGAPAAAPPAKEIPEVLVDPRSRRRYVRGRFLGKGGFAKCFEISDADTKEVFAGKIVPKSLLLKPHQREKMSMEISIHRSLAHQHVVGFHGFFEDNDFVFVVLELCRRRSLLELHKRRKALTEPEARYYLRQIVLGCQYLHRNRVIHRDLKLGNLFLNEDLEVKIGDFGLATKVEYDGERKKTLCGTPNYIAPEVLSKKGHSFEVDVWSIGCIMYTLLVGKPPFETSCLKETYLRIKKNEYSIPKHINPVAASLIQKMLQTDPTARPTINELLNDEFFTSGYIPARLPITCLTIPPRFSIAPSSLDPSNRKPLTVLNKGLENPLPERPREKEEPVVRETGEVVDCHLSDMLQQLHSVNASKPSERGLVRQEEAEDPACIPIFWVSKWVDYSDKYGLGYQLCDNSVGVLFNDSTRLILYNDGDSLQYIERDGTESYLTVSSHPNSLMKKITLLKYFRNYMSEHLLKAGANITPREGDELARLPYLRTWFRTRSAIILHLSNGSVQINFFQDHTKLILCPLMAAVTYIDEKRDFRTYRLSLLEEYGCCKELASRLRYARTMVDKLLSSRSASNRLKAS
Sfp inh = qHTS Assay for Inhibitors of Bacillus subtilis Sfp phosphopantetheinyl transferase (PPTase); 310,000 tested, 3.5% active; Biochemical Sfp PPTase activity, qHTS; Potency, µM, without a hit: largest response in the series, negative = inhibition, actives largely listed as inhibitors; 4'-phosphopantetheinyl transferase ffp (Bacillus subtilis), Q9F4F7;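 also: the enzyme is Sfp with the accession as filed and its product quenches rhodamine fluorescence; 0% = enzyme reaction without inhibitor and -100% = no enzyme wells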
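With Hepes-Na pH 7.6 buffer containing 10 mM MgCl2, Sfp (15 nM) modified BHQ-2-YbbR (12.5 uM) using rhodamine-CoA (5 uM). Two reads 30 minutes apart at 525/598 nm yielded each well's rate.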
The depositor's hits bear a star; ? = inconclusive; · = no result shown; [ ] = remark or other dose. Hits are enriched below; roughly 12% of the tested compounds scored in any of these assays. Unless noted, calls follow the shape of the dose curve; as a rule, active = well fitted curve in the direction sought with a large enough effect; inconclusive = small, poorly fitted or top-dose-only effect, or another doubt; inactive = no such curve, though single readings can be large; an effect the other way counts as inactive or inconclusive. Unless noted, % is scaled to controls: 0 for no effect and ±100 for the full control effect; potency is read from the fitted curve at half-maximal effect.

SMILES	RORgamma inh	ALDH1A1 block	VP16 counter	PLK1 PBD inh	Sfp inh
CC(=O)c1ccc(Cl)c(Cl)c1Cl	14%	10%	2%	-2%	·
COc1cccc(C(NC(C)=O)c2nc(-c3ccccc3)cs2)c1 (centres undefined)	·	·	·	2%	·
COC(=O)c1cccc(OCCCN2CCC(C(O)(c3ccccc3)c3ccccc3)CC2)c1	·	·	·	-2%	·
COc1ccc(-c2cc(-c3ccccc3)nc(SC(C)C(=O)O)c2C#N)cc1 (centres undefined)	?	·	-22%	27µM*	-27%
CCC1CCc2c(c3ccccc3[nH]c2=O)O1 (centres undefined)	25%	8%	-2%	-14%	17%
Cc1ccc(C)c(NC(=O)CN(C)C(C)C(=O)N2CC(C)CC(C)C2)c1 (centres undefined)	·	·	·	3%	·
CO[C@H]1COC(=O)C/C=C\[C@@H](C)COC(=O)[C@@H](CCSC)NC(=O)C/C=C\[C@@H]1C	-30%[10 µM]	4%[13.5 µM]	6%[10 µM]	·	23%
CCC1(C)Cc2c(C#N)c(N)n(N)c(=S)c2CO1 (centres undefined)	?	-7%	-8%	27µM*	-16%
Cc1cc(F)ccc1-c1cc(C(=O)NCc2cccs2)[nH]n1	·	·	·	-6%	·
C=CCn1c(SCC(=O)NC2CCS(=O)(=O)C2)nc2scc(C3CC3)c2c1=O (centres undefined)	7%[10 µM]	-4%	5%	-5%	0%
CCOC(=O)N1CCN(c2ccc([N+](=O)[O-])cc2)CC1	31%	?	-9%	-3%	1%
CSc1ccccc1-n1nnnc1SCC(=O)NCc1cccs1	31%	16µM*	-8%	-8%	11%
Cc1cccc(-n2c(O)c(C=NC3CCS(=O)(=O)C3)c3ccccc3c2=O)c1 (centres undefined)	40%	16µM*	-11%	-4%	20%
CCOC(=O)C1=C(c2ccccc2)Nc2ncnn2C1c1ccc(C(=O)O)cc1 (centres undefined)	1%	6%	-6%	-5%	10%
Cc1cc(C)n(-c2ccc3cccc(NS(C)(=O)=O)c3n2)n1	4.5µM*	2%	?	2%	-6%
O=C1CCCN1CCCNc1nc(NCc2cccs2)nc2ccsc12	·	·	·	-3%	·
COc1ccc(CNC(=O)C/C(C)=N/NC(=O)c2cc(OC)cc(OC)c2)cc1	-12%	·	-7%	·	10%
CC1=NN(c2ccccc2)C(=O)/C1=C/c1ccc(-c2ccc(C)c(C(=O)O)c2)o1	·	·	·	4.7µM*	·
CCc1ccc2[nH]c(=O)c(CN(Cc3ccccc3)Cc3nnnn3Cc3ccco3)cc2c1	-10%[0.365 µM]	13µM*	·	-12%	18µM*
COC(=O)C1=C(C(=O)OC)[C@@H]2N(Cc3ccccc3)c3ccccc3[C@@]23C[C@@H](C(=O)OC)N(S(=O)(=O)c2ccc4c(c2)OCCN4C)C3=N1	·	-2%[13.5 µM]	·	·	-9%
CCCc1cc(C(N)=O)c(NC(=O)c2ccco2)s1	10%	?	?	27µM*	?
c1ccc(Cn2cc(CN3CCCCO3)c(-c3ccc4c(c3)OCO4)n2)cc1	13%	32µM*	2%	-6%	8%
COCCn1c(SCC(=O)N2CCCCC2)nc2ccccc2c1=O	?	10µM*	17%	-2%	1%
Cc1cc(C)c2cc(CN(Cc3ccc4c(c3)OCO4)Cc3nnnn3Cc3ccco3)c(=O)[nH]c2c1	-26%	4.5µM*	4%	-10%	14µM*
CCOC(=O)N=S(N)(=O)c1ccc(Cl)cc1 (centres undefined)	-18%	6%	-1%	11µM*	19%
Brc1ccc(/C=C/C=N/Nc2nc3ccccc3s2)cc1	28%	?	-3%	1%	7%
COc1ccccc1OCC(=O)NCCSCc1cccc(Cl)c1	4%	4%	-9%	-7%	4%
CCOC(=O)c1nn(-c2ccccc2)c(-c2ccccc2)c1C(=O)c1ccccc1	-17%	?	1%	-1%	-1%
Cc1cccc2sc(NNC(=O)C3=COCCO3)nc12	2.2µM*	?	13µM*	-6%	19%
CC(C)(C)NC(=S)N/N=C/c1c(Cl)cccc1Cl	4.5µM*	7%	5µM*	0%	9%

From PubChem
